C-LANA FP: blocks KSHV LANA C-terminal domain binding to DNA. MBP-C-LANA/FAM-LBS DNA binding, fluorescence polarization. inhibition, % at 9 µM. hit rate 0.078% among 340,000. AID 504423;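 active = highest replicate inhibition at or above 60% at 9 µM, even if other replicates fall short; inactive = all replicates below 60% inhibition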;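 also: 0% = neutral control wells and 100% = 4 µM acridine orange control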
RTF Ca sens inh: cardiac RTF calcium desensitization. IANBD-labeled cardiac RTF, Ca2+ fluorescence. inhibition, % at 7.15 µM. hit rate 0.12% among 340,000;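 active = inhibition above the mean inhibition of all tested compounds plus 3 SD, cut at about 17% in these data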;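 also: assay run at fixed EC70 calcium of 1.6 mM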
LANA-H2A inh: blocks KSHV LANA binding to histone H2A/H2B; Q9QR71; cell-free LANA-H2A/H2B peptide, fluorescence polarization; inhibition, % (test concentration not listed); hit rate 0.6% among 320,000; in the data active = inhibition mostly above about 10%, no sharp cut-off; inactive = mostly below about 6.7%
Keap1-Nrf2 PPI: inhibitors of human Keap1-Nrf2 protein-protein interaction | Keap1 Kelch-Nrf2 peptide fluorescence polarization, 1536-well | inhibition, % at 9.4 µM | hit rate 0.15% among 340,000 | AID 504523; in the data active = inhibition above about 12%;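 also: human Keap1 Kelch domain with fluorescein labeled Nrf2 9mer peptide probe; 0% = neutral control wells and 100% = peptide positive control; higher means more block of Keap1 binding to Nrf2 peptide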
cardiac RTF act: increases calcium sensitivity of human cardiac regulated thin filaments | P19429+P45379 | IANBD-labeled TnC RTF fluorescence at EC20 calcium; 0% EC20 calcium, 100% full calcium | activation, % at 7.2 µM | hit rate 0.24% among 340,000 | AID 493008;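 active = activation above the mean over all tested compounds plus 3 SD, cut at about 30% in these data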;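 also: rise in fluorescence read as greater calcium sensitivity of cardiac thin filaments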
eLon inh: E. coli protease La inhibition. P0A9M0. purified E. coli Lon protease, fluorescence polarization. inhibition, % at 7.94 µM. hit rate 0.42% among 360,000. AID 602123; in the data active = inhibition above about 13%, passing the limit was not always enough;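 also: 0% = enzyme with probe and DMSO and 100% = no enzyme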
Target sequence (P0A9M0 whole entry, looked up): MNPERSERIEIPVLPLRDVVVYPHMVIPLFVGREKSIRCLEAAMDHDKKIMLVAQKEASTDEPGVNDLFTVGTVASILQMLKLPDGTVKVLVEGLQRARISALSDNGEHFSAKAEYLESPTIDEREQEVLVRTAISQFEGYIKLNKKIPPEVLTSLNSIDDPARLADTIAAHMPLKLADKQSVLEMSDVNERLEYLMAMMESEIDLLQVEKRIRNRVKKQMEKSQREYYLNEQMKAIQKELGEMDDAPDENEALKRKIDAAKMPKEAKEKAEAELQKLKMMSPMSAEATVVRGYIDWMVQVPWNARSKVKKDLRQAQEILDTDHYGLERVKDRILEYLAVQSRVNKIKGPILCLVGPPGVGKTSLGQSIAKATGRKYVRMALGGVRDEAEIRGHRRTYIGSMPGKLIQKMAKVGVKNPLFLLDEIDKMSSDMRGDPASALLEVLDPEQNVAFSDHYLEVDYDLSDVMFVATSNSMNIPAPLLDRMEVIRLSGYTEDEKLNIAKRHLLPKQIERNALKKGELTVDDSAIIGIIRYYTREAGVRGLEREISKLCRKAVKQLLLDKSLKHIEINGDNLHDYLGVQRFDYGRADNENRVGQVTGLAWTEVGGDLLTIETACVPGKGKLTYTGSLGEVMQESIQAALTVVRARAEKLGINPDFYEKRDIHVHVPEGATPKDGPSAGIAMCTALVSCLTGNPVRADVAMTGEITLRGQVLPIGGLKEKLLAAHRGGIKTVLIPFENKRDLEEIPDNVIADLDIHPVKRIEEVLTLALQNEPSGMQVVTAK
* marks the source's active call; other numbers are inactive results; i = inactive; x = no result given; + = active, no number. Compounds with a hit are over-represented: about 1.3% of the library has one in this group of screens.

SMILES	C-LANA FP	RTF Ca sens inh	LANA-H2A inh	Keap1-Nrf2 PPI	cardiac RTF act	eLon inh
CC(=O)Oc1ccc2c(C)c(CC(=O)N3CCN(C(=O)C4COc5ccccc5O4)CC3)c(=O)oc2c1C (stereo unspecified)	-2.3	-5.4	1.1	-6.1	2.1	-11.3
COC(=O)c1cc(NC(=O)c2ccccc2F)cc(C(=O)OC)c1	1.2	1.2	22.2*	0.3	0.1	-4.5
O=C(Cn1cnc(S(=O)(=O)N2CCCC2)c1)Nc1ccc(OC(F)(F)F)cc1	-0.3	-6.0	0.9	0.9	-0.9	10.9
Cn1nc(CC(=O)NC2CCCCCCCCCCC2)c2ccccc2c1=O	-2.5	-10.2	-3.7	-1.3	3.7	-2.6
CC(C)Cc1nc2c(nnn2Cc2ccccc2F)c(=O)[nH]1	0.4	-3.0	2.7	-3.2	-1.3	-10.0
Cc1ccccc1OCC(=O)OCC(=O)NCc1ccco1	-0.1	0.4	-2.8	0.6	-6.4	3.3
N/C(=N\OC(=O)C1CCCCC1)c1cccc([N+](=O)[O-])c1	0.1	-4.5	14.6*	2.3	4.1	6.1
NC(=O)c1ccc(-n2nnnc2Oc2ccccc2C(=O)N2CCOCC2)cc1	0.2	0.6	-0.9	1.2	-5.3	-8.4
CN(C(=O)CCc1nnc(-c2ccc(-c3ccccc3)cc2)o1)C1CCOCC1	-1.0	0.1	14.8*	-5.1	0.9	5.5
Cc1cc(C)n(CC(=O)NNC(=O)CCNC(=O)c2ccccc2Cl)n1	0.5	-6.1	0.8	2.2	4.9	3.1
CCN(CC(=O)Nc1ccc(NC(C)=O)cc1)C(=O)C1CCCC1	1.7	-13.2	102.9*	-0.2	5.5	-6.8
COc1ccc(CC(=O)Nc2ccc(OC)c(NC(=O)c3ccco3)c2)cc1	0.3	-4.3	31.2*	-4.4	7.8	4.0
Cc1nc(Sc2ccccc2)c(C#N)cc1-c1ccccc1	-0.2	-0.6	129.8*	-0.8	2.8	-1.8
Fc1ccccc1CNc1nc(-c2cccnc2)nc2ccccc12	-1.4	-3.6	-2.0	-5.5	-6.1	-26.8
CCn1c(O)c(/C=N/N=C/c2ccccc2)c2ccc(C3=NNC(=O)CC3)cc21	7.4	-121.5	-8.2	2.2	36.1*	-79.4
COc1ccc(Cl)cc1NC(=O)C/C(C)=N/NC(=O)C(=O)NCc1ccccc1	-0.5	-5.5	15.3*	-3.7	5.2	0.5
COc1ccc2sc(-c3ccccc3OC)c(C#CC(C)(C)O)c2c1	69.7*	-9.2	0.5	-1.4	2.6	4.5
CS(=O)(=O)c1ccc(C(=O)CN2C(=O)NC3(CCCc4ccccc43)C2=O)cc1 (stereo unspecified)	5.6	-9.3	17.0*	1.9	1.6	-1.2
O=C(Nc1ccc(Cl)cc1)OCc1cn(-c2ccccc2)nn1	0.3	-4.0	-5.7	2.6	2.0	-10.7
COc1ccc(C)cc1NC(=O)CC1COc2ccccc2O1 (stereo unspecified)	-1.0	-13.9	1.4	-1.2	67.1*	3.7
Cc1ccccc1Cn1c(=N)n(CC(O)c2ccco2)c2ccccc21 (stereo unspecified)	0.2	-7.8	-1.7	-4.5	-2.4	-5.0
CCCCCCCC(=O)N1CCN(c2cc3c(cc2F)c(=O)c(C(=O)O)cn3CC)CC1	9.3	3.0	-2.0	-0.6	-3.6	-12.1
Cc1ccc2c(c1)c1nc3ccccc3nc1n2C	1.8	-10.0	6.8	0.7	2.0	5.2
COc1cc(/C=C(\C#N)c2nc3ccccc3[nH]2)cc(OC)c1O	-40.3	-46.5	-15.0	-52.3	32.3*	i
COc1ccc(N(C(C)C(=O)N2CCC(Cc3ccccc3)CC2)S(C)(=O)=O)cc1 (stereo unspecified)	0.3	-6.7	2.6	-4.2	2.4	-1.1
Cc1cc(C)nc(NS(=O)(=O)c2ccc(NC(=O)c3ccc4c(c3)OCCO4)cc2)n1	1.5	-9.5	-8.4	0.3	10.8	9.0
CCCC(=O)Nc1ccccc1NC(=O)c1ccc(OC(C)=O)cc1	-0.7	-6.6	5.3	-8.8	1.7	-2.7
CC(=O)Nc1ccc(NC(=O)CCCN2C(=O)C(c3ccccc3)Oc3cccnc32)cc1 (stereo unspecified)	x	x	x	x	x	-3.8
